Measurements: the supplement of paper PMC6555819

Experiments:
Test in all cases: PBM binding z-score (relative to random genomic background probes); higher = stronger binding; sequences stand for … in GC…GCGATTGACAGCGTAGAATGAAGG
[1] = system: LXRa homodimer (NR concentration 270 nM)
In short: (§1)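 Scanned fluorescence from custom Agilent 4×180K protein-binding microarrays was regression-normalized. Binding z-scores use random background probes as reference. Ligand-free nuclear receptor dimers were incubated on the arrays for 1 h and detected with antibodies against each partner (one per run).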

[2] = system: LXRb homodimer (NR concentration 270 nM)
In short: as §1

[3] = system: PPARg:RXRa (NR concentration 180 nM, RXRa partner concentration 90 nM)
In short: as §1

[4] = system: PPARg:RXRa 270nM:90nM, anti-RXR (NR concentration 270 nM, RXRa partner concentration 90 nM)
In short: as §1

[5] = system: PPARg:RXRa 30nM:10nM, anti-RXR (NR concentration 30 nM, RXRa partner concentration 10 nM)
In short: as §1

[6] = system: PPARg:RXRa 90nM:30nM, anti-RXR (NR concentration 90 nM, RXRa partner concentration 30 nM)
In short: as §1

[7] = system: PPARg:RXRa DBDmut IVT, anti-RXR (DBD mutation: RXRa K156A/R161A, NR concentration 270 nM, RXRa partner concentration 90 nM)
In short: as §1

Sequence	PBM binding z-score [1]	PBM binding z-score [2]	PBM binding z-score [3]	PBM binding z-score [4]	PBM binding z-score [5]	PBM binding z-score [6]	PBM binding z-score [7]
CGTCAAAGGTCAAAGGTCAGTGAAGAGATGACGG	5.49	4.46	11.4	9.58	9.03	10.4	5.34
CCTTAGGGGTCAAGGTTATAGCACGGGTGGTACG	1.33	1.15	8.58	7.98	5.01	7.42	3.07
ATCGAAAGGTCAAAGGTGAGTATACCCACCCGAA	4.82	4.53		8.89	6.69	8.79	4.23
AGTCAAAGGTCATCTAGGTAACGTAAGATATGCT	4.61	5.04		8.23	6.82	8.3	4.12
TGTCAAAGTTCAAAGGTCACGTAAGTATCCACAC	7.63	3.24		9.52	7.66	10.2	1.46
AATACGGGGTCATCGTAGGCCAGAGTACGCACAG	4.62	2.94	9.53	8.49	6.12	7.88	4.48
CGTCAAAGTTCAACTAAGGTCACGTAAAGCACGC	8.57	2.98	6.26	6.88	3.49	5.51	1.14
TATACAGGGTCAAAGGTCAGAGTACGAATGTCGA	4.72	3.86		9.79	9.88	10.9	3.73
CAAACCAGGTCAAAGGTCAAAGTCGAGCCAACCA	5.78	3.31	13.2	10.7	11.3	12	6.71
CCTCGGAGGTCAACAGGAGGTCAGAGCTGCCAGA	4.43	1.49	6.66	6.55	2.94	5.21	3.21
CGTTCAAGGTCAAAGGTCAGTGAAGAGATGACGG	4.39	2.52		9.86	11.2	11.5	5.39
CGTACAAGGTCAAAGGTCAGTGAAGAGATGACGG	3.43	2.4		10.1	11.2	11.9	5.32
CAAACGAGGTCACGAAAGGTCAAAGTCGAATGAC	9.67	3.56	10.1	8.71	6.72	8.74	6.75
ATCGAAAGGTCAAGGTGAGTATAGAGAAAGGGAA	2.78	3.58	8.08	7.77	5.24	7.07	3.34
TGTCAAAGGTCAAAGGTAACGTAAGTATCCACAC	4.19	4.32		9.9	8.47	10.5	4.01
CGTCCAAGGTCAAAGGTCATTGAAGAGATGACGG	6.32	3.11		10	9.22	11.6	4.6
CCTTAGGGGTCACGAGGTTATAGCACGACGAGCG	1.59	0.631		9.08	6.93	8.31	5.82
CAAACAAGGTCACGAAAGGTCAAAGTCGAATGAC	8.69	3.83	9.38	8.37	5.8	7.95	5.71
CGTCAAAGGTCAACTAAGGTAACGTAAAGCACGC	3.42	4.64	9.18	8.77	6.39	8.42	5.01
CGTCAAAGGTCAAGGTAACGTAACAGAAAGCAGC	2.47	2.82	9.12	8.51	6.2	8.31	4.8
CGTCAAAGGTCATAGGAGGTCAGTGAAGACAGAT	6.84	3.02	8.97	8.33	5.97	7.99	4.36
